From PubChem
Compounds with a hit are over-represented: about 4.1% of the library has one in this group of screens.
rCAG binder = binders of r(CAG) RNA repeats, primary screen, biochemical, fluorescence; inhibition, % at 3 µM; hit rate 1.3% among 370,000; r(CAG) RNA repeat, TO-PRO-1 dye displacement fluorescence;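 active = inhibition above the plate cutoff, the mean of all test compounds on that plate plus 3 SD, cut at about 35% in these data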;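 also: 0% = DMSO alone and 100% = 100 µM mitoxantrone as full dye displacement; higher means more dye released from RNA so lower well fluorescence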
ABHD5-PLIN5 inh = ABHD5-PLIN5 interaction inhibitors, primary screen, cell lysate, split luciferase complementation, luminescence; Perilipin-5 (Homo sapiens) + 1-acylglycerol-3-phosphate O-acyltransferase ABHD5 (Homo …; Split G. princeps luciferase complementation, 4 h; inhibition, % at 4 µM; hit rate 0.78% among 360,000;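 active = inhibition above the mean inhibition across every tested compound plus 3 SD, cut at about 22% in these data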;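 also: 0% = DMSO only wells and the 100% control is not disclosed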
Target sequence (Q00G26 whole entry, looked up): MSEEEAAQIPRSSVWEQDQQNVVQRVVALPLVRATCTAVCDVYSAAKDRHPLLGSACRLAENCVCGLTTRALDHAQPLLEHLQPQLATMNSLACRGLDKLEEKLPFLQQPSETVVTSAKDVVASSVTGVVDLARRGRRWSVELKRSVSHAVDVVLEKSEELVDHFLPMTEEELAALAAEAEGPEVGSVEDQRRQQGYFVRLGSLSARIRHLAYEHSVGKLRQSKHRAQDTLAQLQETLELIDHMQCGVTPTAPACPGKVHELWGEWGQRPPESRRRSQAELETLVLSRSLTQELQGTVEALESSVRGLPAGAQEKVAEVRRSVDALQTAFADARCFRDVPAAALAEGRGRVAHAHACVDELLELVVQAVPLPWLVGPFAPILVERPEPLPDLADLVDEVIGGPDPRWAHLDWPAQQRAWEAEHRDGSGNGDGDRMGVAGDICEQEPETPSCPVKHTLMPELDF
Target sequence (Q8WTS1 whole entry, looked up): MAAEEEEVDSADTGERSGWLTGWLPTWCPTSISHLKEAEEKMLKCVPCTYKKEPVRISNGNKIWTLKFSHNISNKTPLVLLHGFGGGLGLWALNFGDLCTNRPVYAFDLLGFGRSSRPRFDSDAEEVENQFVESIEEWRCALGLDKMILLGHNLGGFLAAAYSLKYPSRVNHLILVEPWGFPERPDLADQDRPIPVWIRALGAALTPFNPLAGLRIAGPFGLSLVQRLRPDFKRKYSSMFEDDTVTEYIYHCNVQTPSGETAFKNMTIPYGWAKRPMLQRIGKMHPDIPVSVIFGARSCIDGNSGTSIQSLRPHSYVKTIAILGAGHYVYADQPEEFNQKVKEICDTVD
LEDGF integ inh = blockers of LEDGF/p75-dependent integrase strand transfer – biochemical, TR-FRET, high throughput, primary screen; hit rate 0.64% among 370,000; HIV-1 integrase (with human LEDGF/p75); inhibition, % at 3.7 µM; TR-FRET IN-LEDGF/p75 DNA integration, Eu/Cy5;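 active = inhibition above the screen-wide mean plus 3 SD, cut at about 13% in these data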;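 also: signal is the Cy5 over europium emission ratio at 671 and 618 nm; 0% = plate median of compound wells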
UHRF1 binding = UHRF1 methylated DNA binding inhibitors, primary screen, counter-screen for MBD2 inhibitor project, biochemical, TR-FRET, human UHRF1, single concentration | inhibition, % at 4.4 µM | hit rate 0.75% among 370,000 | UHRF1 binding to methylated oligo | E3 ubiquitin-protein ligase UHRF1 (Homo sapiens), Q96T88; in the data active = inhibition above about 21%;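 also: UHRF1 SRA domain binding a hemimethylated CpG hairpin DNA probe; 0% = median of test compound wells and 100% = reference inhibitor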
MBD2 DNA inh = inhibitors of MBD2 binding to methylated DNA, primary screen, biochemical, TR-FRET, DNA-binding domain, human. Methyl-CpG-binding domain protein 2 (Homo sapiens), Q9UBB5. MBD2 binding to methylated oligonucleotide. inhibition, % at 4.4 µM. hit rate 0.31% among 370,000; in the data active = inhibition above about 13%
PRMT1 inh = PRMT1 methyltransferase inhibitors, primary screen, biochemical, fluorescence polarization; Protein arginine N-methyltransferase 1 (Homo sapiens), Q99873; recombinant PRMT1, activity-based probe fluorescence polarization; inhibition, % at 2.79 µM; hit rate 1.3% among 370,000;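 active = inhibition above about 21% made by adding two undisclosed values, limit read from the data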
Numbers without * were called inactive.

What do the screens show for `Cc1ccccc1CNC(=O)CCn1nc(C)c2c(C)n(-c3ccccc3)nc2c1=O`?
rCAG binder: -6; ABHD5-PLIN5 inh: -1; LEDGF integ inh: 1; UHRF1 binding: 22*; MBD2 DNA inh: 10; PRMT1 inh: -4

Results for CCc1ccc(NC(=O)CN(c2ccc3c(c2)OCO3)S(=O)(=O)c2c(C)noc2C)cc1 ?
rCAG binder: 2; ABHD5-PLIN5 inh: 4; LEDGF integ inh: 3; UHRF1 binding: 33*; MBD2 DNA inh: 1; PRMT1 inh: -1

How did O=C(Nc1ccccc1)/C(=C/c1ccc2c(c1)OCO2)NC(=O)c1ccco1 do in these assays?
rCAG binder: -4; ABHD5-PLIN5 inh: -2; LEDGF integ inh: -1; UHRF1 binding: 21*; MBD2 DNA inh: 8; PRMT1 inh: 0

What do the screens show for `O=c1c(C(c2ccc(Br)cc2)c2c(O)nc3n(c2=O)CCCS3)c(O)nc2n1CCCS2`?
rCAG binder: 9; ABHD5-PLIN5 inh: -3; LEDGF integ inh: -2; UHRF1 binding: 2; MBD2 DNA inh: 2; PRMT1 inh: 10

Results for O=C(Nn1cnnc1)c1ccc(Cl)c([N+](=O)[O-])c1 ?
rCAG binder: -2; ABHD5-PLIN5 inh: -2; LEDGF integ inh: -3; UHRF1 binding: 25*; MBD2 DNA inh: 0; PRMT1 inh: 1

What do the screens show for `N#CCS(=O)(=O)c1cccc[n+]1[O-]`?
rCAG binder: 2; LEDGF integ inh: 1; UHRF1 binding: -1; MBD2 DNA inh: 5; PRMT1 inh: -11

What do the screens show for `CCCCCCCCN1CN2Cc3ccc(C)cc3C2CS1(=O)=O` (configuration not stated)?
rCAG binder: 1; LEDGF integ inh: 1; UHRF1 binding: -2; MBD2 DNA inh: -4; PRMT1 inh: 4

How did COC(=O)[C@]12C[C@H](CC(=O)N3CCSCC3)C(=O)N(CCC3=CCCCC3)C1=C[C@H](C1CCCC1)O[C@@H]2C do in these assays?
rCAG binder: 3; LEDGF integ inh: 0; UHRF1 binding: 3; MBD2 DNA inh: 2; PRMT1 inh: 1

How did C=CCN(c1ccc(C(=O)NCCN2CCOCC2)cc1)S(C)(=O)=O do in these assays?
rCAG binder: -4; ABHD5-PLIN5 inh: -4; LEDGF integ inh: 3; UHRF1 binding: 29*; MBD2 DNA inh: -2; PRMT1 inh: -5

Results for CCN(CC)S(=O)(=O)c1ccc(C(=O)NNC(=O)C2COc3ccccc3O2)cc1 (configuration not stated) ?
rCAG binder: 3; ABHD5-PLIN5 inh: 0; LEDGF integ inh: 6; UHRF1 binding: -1; MBD2 DNA inh: -2; PRMT1 inh: -1

How did CCC[C@H]1[C@@H](NC(=O)c2ccc(Cl)cc2)CC[C@@]23CCCN2C(=O)CCC[C@@H]13 do in these assays?
LEDGF integ inh: -3; UHRF1 binding: 0; MBD2 DNA inh: 4; PRMT1 inh: 1

What do the screens show for `COc1ccc(C=CC(=O)c2c(OC)cc(OC)c(OC)c2O)cc1`?
rCAG binder: 8; ABHD5-PLIN5 inh: 23*; LEDGF integ inh: -4; UHRF1 binding: 4; MBD2 DNA inh: 13; PRMT1 inh: 8

Results for NC(=O)C1CCN(c2nc(-c3ccc(OCc4ccccc4)cc3)cs2)CC1 ?
LEDGF integ inh: -2; UHRF1 binding: 6; MBD2 DNA inh: 3; PRMT1 inh: 5

How did CCCN1CCCCC(NC(=O)c2ccc(Cl)cc2Cl)C1=O (configuration not stated) do in these assays?
rCAG binder: 1; LEDGF integ inh: 0; UHRF1 binding: 1; MBD2 DNA inh: 7; PRMT1 inh: -5

Results for Cc1ccc(-c2cc(C(=O)NN=Cc3cccc4ccccc34)[nH]n2)cc1C ?
rCAG binder: 20; LEDGF integ inh: 4; UHRF1 binding: 2; MBD2 DNA inh: -8; PRMT1 inh: -6

How did Fc1ccccc1Cn1ccc2ccc(-c3ccc4ccn(Cc5ccccc5F)c4c3)cc21 do in these assays?
rCAG binder: 10; LEDGF integ inh: -1; UHRF1 binding: -2; MBD2 DNA inh: -1; PRMT1 inh: -3

What do the screens show for `CCN1Cc2nnn(Cc3ccccc3)c2-c2cc(N3CCCC3)ccc2S1(=O)=O`?
rCAG binder: 6; LEDGF integ inh: -2; UHRF1 binding: -4; MBD2 DNA inh: 3; PRMT1 inh: -3

Results for OCCN(CC#CC(O)(c1ccccc1)c1cccc(F)c1)CCO (configuration not stated) ?
rCAG binder: -8; ABHD5-PLIN5 inh: -2; LEDGF integ inh: -5; UHRF1 binding: 26*; MBD2 DNA inh: 9; PRMT1 inh: 4

How did CCCCCCC(=O)n1ccc2ccc(-c3ccc4ccn(Cc5ccc(OC)cc5)c4c3)cc21 do in these assays?
rCAG binder: 18; LEDGF integ inh: -5; UHRF1 binding: 1; MBD2 DNA inh: -1; PRMT1 inh: 4

Results for Oc1ccc(C[C@H]2CN([C@@H](Cc3ccc(O)cc3)CN3CCC[C@@H]3CN3C(=S)NC[C@@H]3Cc3ccccc3)C(=S)N2CCc2ccccc2)cc1 ?
rCAG binder: 13; ABHD5-PLIN5 inh: 27*; LEDGF integ inh: -3; UHRF1 binding: 0; MBD2 DNA inh: 1; PRMT1 inh: 4

How did COc1ccc(N(CC(=O)NC2CC3CCC2C3)S(=O)(=O)c2ccc(C)cc2)cc1Cl (configuration not stated) do in these assays?
rCAG binder: 3; ABHD5-PLIN5 inh: -9; LEDGF integ inh: 2; UHRF1 binding: 22*; MBD2 DNA inh: 5; PRMT1 inh: -1

How did O=C(CSc1nc2ccccc2o1)NN=C/C=C/c1ccccc1 do in these assays?
rCAG binder: 9; LEDGF integ inh: 4; UHRF1 binding: 2; MBD2 DNA inh: -4; PRMT1 inh: 15

What do the screens show for `Cc1ccc(S(=O)(=O)NN2C(=O)/C(=C/c3cccc(F)c3)SC2=S)cc1`?
rCAG binder: 75*; ABHD5-PLIN5 inh: -9; LEDGF integ inh: -3; UHRF1 binding: 0; MBD2 DNA inh: 2; PRMT1 inh: 10

Results for COCCOC(=O)c1c(C)n(C)c2ccc(OC(=O)c3c(OC)cccc3OC)cc12 ?
rCAG binder: 0; ABHD5-PLIN5 inh: -3; LEDGF integ inh: 11; UHRF1 binding: 2; MBD2 DNA inh: 1; PRMT1 inh: 46*

Results for COc1ccc(NC(=S)NNC(=O)COc2ccc(Cl)cc2Cl)cc1 ?
rCAG binder: 22; ABHD5-PLIN5 inh: -8; LEDGF integ inh: 0; UHRF1 binding: 4; MBD2 DNA inh: -1; PRMT1 inh: 24*

Results for NS(=O)(=O)c1ccc(N2N=C(c3ccccc3)CC2c2ccccc2)cc1 (configuration not stated) ?
rCAG binder: 7; ABHD5-PLIN5 inh: -7; LEDGF integ inh: -1; UHRF1 binding: -6; MBD2 DNA inh: 2; PRMT1 inh: 1
